# Reference: PMC9838217, “Structure of SALL4 zinc finger domain reveals link between AT-rich DNA binding and Okihiro syndrome”
# Substitutions are numbered along the chain they refer to.
# Legend:
# Experiment in all cases: HT-SELEX; high values mean tight binding
# Details in all cases: protein: recombinant; vector His6-GST; dsDNA, one strand shown
# SALL4 ZFC4 WT (HT-SELEX) = biological target: T1, SALL4 ZFC4 WT (HT-SELEX) (Mus musculus, UniProt Q8BX22 870-940)
# T1 sequence: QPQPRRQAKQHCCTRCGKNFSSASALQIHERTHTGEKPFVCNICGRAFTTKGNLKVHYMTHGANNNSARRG
# Outline: (§1)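 In triplicate selections of up to 6 cycles, purified recombinant mouse SALL4 zinc finger cluster 4 (residues 870–940, 1 µg) was incubated 10 min at room temperature with library DNA (1.5 µg, then 200 ng) in 100 µl of 10 mM Tris–HCl pH 7.5, 50 mM NaCl, poly(dI-dC) and DTT, and complexes were captured on Ni2+ beads, washed and PCR-amplified. Sequencing was done on MiSeq with scanning for 6-mers. The binding signal is each canonical k-mer's read fraction, reported as fold change against the initial random library.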
# [1] = biological target: T2, SALL4 ZFC4 R900W (HT-SELEX) (Mus musculus, UniProt Q8BX22 870-940, R900W)
# T2 sequence: T1 sequence with R31W
# Outline: as §1
# [2] = biological target: T3, SALL4 ZFC4 G921D (HT-SELEX) (Mus musculus, UniProt Q8BX22 870-940, G921D)
# T3 sequence: T1 sequence with G52D
# Outline: as §1
Sequence,binding signal (SALL4 ZFC4 WT (HT-SELEX)) [fold-change vs cycle 0],binding signal [1] [fold-change vs cycle 0],binding signal [2] [fold-change vs cycle 0]
CACACG,0.405 ± 0.0118,0.525 ± 0.0166,0.649 ± 0.0779
ACTCAT,1.52 ± 0.0846,1.54 ± 0.0355,1.47 ± 0.11
ACTGTA,1.35 ± 0.031,1.49 ± 0.0592,1.38 ± 0.111
AATTTG,1.6 ± 0.112,1.56 ± 0.101,1.51 ± 0.0903
TTCGAA,1.05 ± 0.0775,1.14 ± 0.0752,1.15 ± 0.0514
AAGAAT,2.15 ± 0.0737,2.2 ± 0.103,1.91 ± 0.167
CAGCTC,0.332 ± 0.0301,0.394 ± 0.00722,0.526 ± 0.0361
TTAAAA,2.8 ± 0.232,2.26 ± 0.146,1.97 ± 0.21
TAACGA,1.27 ± 0.0588,1.31 ± 0.0864,1.26 ± 0.0862
GAGGGA,0.53 ± 0.0239,0.609 ± 0.0584,0.684 ± 0.0537
TGACCA,0.72 ± 0.0319,0.823 ± 0.0121,0.899 ± 0.0281
CATTTA,1.86 ± 0.0709,1.83 ± 0.108,1.69 ± 0.163
TTGAAA,1.92 ± 0.106,1.88 ± 0.0943,1.7 ± 0.131
CATTAA,2.01 ± 0.0894,1.95 ± 0.11,1.74 ± 0.165
GCACTA,0.57 ± 0.0256,0.649 ± 0.0265,0.725 ± 0.019
AGAGAT,1.51 ± 0.0705,1.65 ± 0.139,1.53 ± 0.135
CACATA,1.22 ± 0.0607,1.28 ± 0.0534,1.25 ± 0.0582
GACTGC,0.3204 ± 0.00172,0.399 ± 0.0161,0.525 ± 0.0461
GCAATA,1.12 ± 0.0362,1.04 ± 0.028,1.11 ± 0.028
TGGGAA,0.795 ± 0.0577,0.859 ± 0.0429,0.877 ± 0.0259
CGAGTC,0.379 ± 0.0123,0.4362 ± 0.00406,0.578 ± 0.0547
CAAAGG,0.765 ± 0.046,0.898 ± 0.0341,0.935 ± 0.0222
AGCCTC,0.316 ± 0.0162,0.401 ± 0.0165,0.536 ± 0.0409
TCAGAA,1.27 ± 0.0471,1.37 ± 0.0562,1.28 ± 0.0614
CCTTAC,0.944 ± 0.0541,1.06 ± 0.0559,1.04 ± 0.0333
AACATA,2.08 ± 0.152,1.96 ± 0.129,1.76 ± 0.196
AAGCAC,0.582 ± 0.0244,0.678 ± 0.0144,0.796 ± 0.0229
GGTGTA,0.751 ± 0.0241,0.855 ± 0.0293,0.889 ± 0.0301
GTGAAC,0.832 ± 0.046,0.941 ± 0.022,1.01 ± 0.0456
AGCTTA,1.21 ± 0.0616,1.28 ± 0.0778,1.27 ± 0.0883
